Laboratory results published in PubChem BioAssay.

What follows are compounds tested against Torsin-1A (Homo sapiens) (UniProt O14656) (assay: torsin A binders from cell lysate, primary screen, small-molecule microarray, wild-type, 635/667 nm (AID 1149)). Conditions: COS7 hTOR1A-WT lysate, 635 nm fluorescence, higher = more signal.
Sequence of Torsin-1A (Homo sapiens) (O14656 whole entry, looked up): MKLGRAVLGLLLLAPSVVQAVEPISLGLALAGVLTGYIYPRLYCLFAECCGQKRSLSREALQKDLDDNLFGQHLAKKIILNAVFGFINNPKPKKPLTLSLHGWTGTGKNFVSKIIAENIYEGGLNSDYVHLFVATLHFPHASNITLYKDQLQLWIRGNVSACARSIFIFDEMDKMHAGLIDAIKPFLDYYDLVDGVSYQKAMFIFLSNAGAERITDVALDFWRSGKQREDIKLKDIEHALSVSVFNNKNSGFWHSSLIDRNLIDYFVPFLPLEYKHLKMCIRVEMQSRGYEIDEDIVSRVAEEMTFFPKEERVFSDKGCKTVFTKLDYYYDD

SMILES	composite z-score
COC(=O)[C@@]1(Cc2ccc(OC)cc2)[C@H]2c3cc(C(=O)N4CCCC4)n(Cc4nc5ccccc5[nH]4)c3C[C@H]2CN1C(=O)c1ccccc1	0.0984
COc1ccc(NC(=O)O[C@H]2[C@H](OC(=O)c3cc4ccccc4[nH]3)[C@@H](OC(=O)c3cc4ccccc4[nH]3)[C@@H](OC)O[C@@H]2CO)cc1	-0.0863
C=C(CCCC)C(=O)CC[C@@H](OC(C)=O)c1ccc(CO)o1	-0.0372
O=C1[C@H]2C=C(I)[C@H](C[C@@H]2OCCCCO)[C@@]12CO2	0.953
COCCCNC(=O)[C@@]1(Cc2ccccc2)N=C(c2ccc(OCCCO)cc2)O[C@H]1c1ccccc1CN=[N+]=[N-]	0.544
CN(C)CCCCCCNC(=O)[C@@H]1C[C@@H]2C(=O)N3CCC[C@H]3C(=O)N2[C@@H]1c1ccc(O)cc1	1.4
COc1ccc([C@H]2C[C@H]3C(Br)=C[C@@]2(CO)C(=O)[C@]32CO2)cc1	-0.361
C=CCNC(=O)[C@@H]1[C@H]2C(=O)O[C@H](c3ccccc3)[C@H](c3ccccc3)N2[C@H](c2ccc(OCCO)cc2)[C@@]12C(=O)N(C(=O)OCCOC)c1ccc(C#CCNC(N)=O)cc12	0.609
CS(=O)(=O)CCOC(=O)C1=CC(CCCO)=CC(c2ccc(CN3CCCC3)cc2)N(Cc2cccc(OC(F)(F)F)c2)C=C1C(=O)OCCS(C)(=O)=O (stereo unspecified)	0.907
COCCOC(=O)N1C(=O)[C@@]2(c3cc(C#CC4(O)CCCCCC4)ccc31)[C@H](C(=O)Nc1nc3ccccc3s1)[C@H]1C(=O)O[C@H](c3ccccc3)[C@H](c3ccccc3)N1[C@@H]2c1ccc(OCCO)cc1	0.669
[N-]=[N+]=Nc1ccccc1C[C@]1(C(=O)NCC(O)CO)N=C(c2ccc(OCCCO)cc2)O[C@H]1c1ccccc1 (stereo partly specified)	-0.268
[N-]=[N+]=NCc1ccccc1C[C@@]1(C(=O)NCC(O)CO)N=C(c2ccc(OCCCO)cc2)O[C@@H]1c1ccccc1 (stereo partly specified)	0.237
C=CCN1C(=O)[C@]2(O[C@H](CCO)[C@@H]([Si](C)(C)c3ccc(OC)cc3)[C@@H]2C)c2cc(N(C=O)c3ccccc3)ccc21	-0.376
Cc1ccc(S(=O)(=O)N2C[C@@H](C(=O)O)[C@H](Sc3ccccc3)C[C@H]2c2ccccc2)cc1	0.301
COC(=O)[C@]1(Cc2ccccc2)N=C(c2ccc(OCCCO)cc2)O[C@@H]1c1ccccc1N=[N+]=[N-]	-0.0019
C=CC[C@]1(C(N)=O)N=C(c2ccc(OCCCO)cc2)O[C@H]1c1ccccc1	2.79
[N-]=[N+]=Nc1ccccc1[C@H]1OC(c2ccc(OCCCO)cc2)=N[C@@]1(Cc1ccccc1)C(=O)N1CCOCC1	0.124
O=C1NC(=O)C2C1C=CC(C(O)c1ccc(-c3ccccc3)s1)N2Nc1ccc(Cl)cc1Cl (stereo unspecified)	0.344

SMILES	composite z-score
NCCCCCNC(=O)[C@H]1C[C@H]2C(=O)N3CCC[C@H]3C(=O)N2[C@H]1c1ccc(O)cc1	1.66
CC(=O)n1cc(C(O)C2C=CC3C(=O)NC(=O)C3N2Nc2ccccn2)c2ccccc21 (stereo unspecified)	0.865
CO[C@H]1O[C@H](CO)[C@@H](OC(=O)Nc2cccc(F)c2)[C@H](OC(=O)Nc2ccccc2)[C@H]1OC(=O)Nc1ccccc1	1.28
CO[C@H]1O[C@H](CO)[C@@H](OC(=O)Nc2ccccc2-c2ccccc2)[C@H](OC(=O)Nc2ccccc2-c2ccccc2)[C@@H]1OC(=O)Nc1ccccc1-c1ccccc1	0.1
O=C(NCc1ccccc1)[C@@H]1c2ccccc2C(=O)N(C2Cc3ccccc3C2)[C@H]1c1ccc(CO)cc1	-0.0754
O=C1C2C=CC(C(O)c3ccc(-c4ccccc4)s3)N(Nc3ccccc3)C2C(=O)N1c1ccccc1 (stereo unspecified)	-0.499
Cc1c(NC(=O)/C(C#N)=C/c2cccc([N+](=O)[O-])c2)c(=O)n(-c2ccccc2)n1C	0.659
O=C1C2C=CC(C(O)c3c(F)cccc3Cl)N(Nc3ccccc3F)C2C(=O)N1c1ccccc1 (stereo unspecified)	0.0354
NCCCCCCNC(=O)[C@H]1C[C@H]2C(=O)N[C@@H](Cc3ccccc3)C(=O)N2[C@H]1c1cccc(OCCO)c1	1.24
CN(C)CCCC[C@@H]1NC(=O)[C@H]2C[C@@H](C(=O)NCCCCCN)[C@@H](c3cccc(OCCO)c3)N2C1=O	1.99
O=C(NCCN1CCOCC1)[C@@H]1c2ccccc2C(=O)N(Cc2cc(C(F)(F)F)cc(C(F)(F)F)c2)[C@H]1c1ccc(CO)cc1	-0.027
COc1ccc([Si](C)(C)[C@@H]2[C@@H](CC(=O)N3Cc4ccccc4C[C@H]3CO)O[C@]3(C(=O)N(Cc4cccc(N5CCC5=O)c4)c4ccccc43)[C@H]2C)cc1	0.589
CN1C(=O)C2C=CC(C(O)c3c(F)cccc3Cl)N(NC(=O)OC(C)(C)C)C2C1=O (stereo unspecified)	0.622
O=C1OCCC/C=C\[C@H]2OC34C=CCN(c5ccc6ccccc6c5)C(=O)[C@H]3N(CCCCCO)C(=O)[C@@H]4C12 (stereo partly specified)	-2.04
COc1ccc([Si](C)(C)[C@H]2[C@H](CC(=O)N3CCC[C@H]3CO)O[C@@]3(C(=O)N(Cc4cccc(N5CCOC5=O)c4)c4ccccc43)[C@@H]2C)cc1	0.716
COCC(=C=CC[C@H](O)c1cccc(OCCO)c1)CCO	-0.744
C=CCC(OC(C)=O)[C@@H]1[C@@H](N(Cc2ccc(-c3cccc(C(F)(F)F)c3)o2)C(=O)c2cccc3ccccc23)c2cc(OCCCO)ccc2N1C(=O)Cc1ccc2ccccc2c1 (stereo partly specified)	1.34
COCCOC(=O)N1C(=O)[C@@]2(c3ccccc31)[C@H](C(=O)N1CCCCCCC1)[C@H]1C(=O)O[C@H](c3ccccc3)[C@H](c3ccccc3)N1[C@@H]2c1ccc(OCCO)cc1	3.22
